# This is a sample that favours compounds with a hit; in the whole collection about 2.9% have one here.
# EBNA-1 inhibitor = blocks EBNA-1 binding to DNA. EBNA-1 DNA binding, fluorescence polarization. inhibition, % at 14.8 µM. 300,000 compounds, 0.34% hits; in the data active means inhibition above about 28%
# PAFAH2 FP inh = inhibitors of human PAFAH2; Q99487; 340,000 compounds, 0.99% hits; AID 492956; recombinant PAFAH2, FP-rhodamine activity probe, fluorescence polarization; inhibition, % at 3.39 µM;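 active means inhibition above the mean over all tested compounds plus 3 SD, cut at about 30% in these data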;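 further: inhibitors block probe labeling of enzyme so polarization drops; 0% = enzyme with DMSO and 100% = wells lacking PAFAH2 protein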
# PAFAH1B3 FP inh = inhibitors of human PAFAH1B3. AID 492972. Q15102. recombinant PAFAH1B3, FP-rhodamine probe, fluorescence polarization. 340,000 compounds, 0.28% hits. inhibition, % at 3.39 µM;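 active means inhibition above the screen-wide average of all tested compounds plus 3 SD, cut at about 25% in these data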;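 further: 0% = enzyme with DMSO only and 100% = wells lacking PAFAH1B3 protein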
# Target sequence (Q15102 whole entry, looked up): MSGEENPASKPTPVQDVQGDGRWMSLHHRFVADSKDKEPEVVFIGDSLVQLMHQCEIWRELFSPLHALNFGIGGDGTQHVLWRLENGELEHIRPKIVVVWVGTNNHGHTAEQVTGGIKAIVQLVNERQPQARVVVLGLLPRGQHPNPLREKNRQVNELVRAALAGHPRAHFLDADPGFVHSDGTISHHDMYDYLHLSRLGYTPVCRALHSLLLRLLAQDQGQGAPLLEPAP
# pPAFAH inh = inhibitors of human plasma PAF acetylhydrolase (pPAFAH); Q13093; recombinant pPAFAH, FP-rhodamine probe fluorescence polarization; inhibition, % at 3.39 µM; 330,000 compounds, 1.5% hits; AID 463082;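 active means inhibition above the mean inhibition across the screen plus 3 SD, cut at about 25% in these data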;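 further: inhibitors block binding of the rhodamine activity-based probe so polarization drops; 0% = enzyme with DMSO and 100% = wells lacking pPAFAH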
# ZTA DNA inh = ZTA (EBV) inhibition in EBNA-1 counter-screen; ZTA-DNA binding, fluorescence polarization; inhibition, % at 11 µM; 320,000 compounds, 0.15% hits; AID 2234; in the data active means inhibition above about 33%
# PAFAH1B2 FP inh = blocks human PAF acetylhydrolase 1b catalytic subunit 2 | P68402 | recombinant PAFAH1B2, FP-rhodamine activity probe, fluorescence polarization | inhibition, % at 3.39 µM | 340,000 compounds, 1.2% hits;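 active means inhibition above the mean of all tested compounds plus 3 SD, cut at about 24% in these data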;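 further: 0% = enzyme with DMSO and 100% = wells lacking PAFAH1B2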
# Target sequence (P68402 whole entry, looked up): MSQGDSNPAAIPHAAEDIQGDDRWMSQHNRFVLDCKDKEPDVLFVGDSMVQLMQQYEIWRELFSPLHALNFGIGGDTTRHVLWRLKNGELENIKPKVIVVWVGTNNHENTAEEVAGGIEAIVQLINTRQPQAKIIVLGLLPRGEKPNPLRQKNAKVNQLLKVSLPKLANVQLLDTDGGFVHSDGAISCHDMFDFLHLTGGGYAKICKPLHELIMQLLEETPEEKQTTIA
# EBNA-1 inh conf = EBNA-1 (EBV) inhibition, confirmation | shares compounds with EBNA-1 inhibitor | Recombinant EBNA-1 DBD, Cy5-DNA fluorescence polarization | inhibition, % at 14.8 µM | 830 compounds, 35% hits | AID 2292;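 active means mean inhibition across replicates above a set limit taken from the earlier primary screen, cut at about 28% in these data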;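 further: plate controls were EBNA-1 protein with DMSO for no effect and wells lacking EBNA-1 for full effect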
# ZTA counter trip = counter-screen for EBNA-1 inhibitors: Epstein-Barr virus ZTA inhibitors, triplicate; inhibition, % at 11.1 µM; 830 tested, under 10 active; AID 2328; Zta-ZRE DNA binding, Cy5 fluorescence polarization; shares compounds with EBNA-1 inhibitor;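 active means mean inhibition over triplicates above a set limit taken from the primary EBNA-1 screen, cut at about 37% in these data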;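 further: purified full length Zta protein with Cy5 labeled ZRE DNA probe; 0% = Zta with DMSO and 100% = wells lacking Zta protein; inhibitors lower polarization by freeing the labeled DNA probe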
# An asterisk follows results filed as active; nt = no result shown.
SMILES,EBNA-1 inhibitor,PAFAH2 FP inh,PAFAH1B3 FP inh,pPAFAH inh,ZTA DNA inh,PAFAH1B2 FP inh,EBNA-1 inh conf,ZTA counter trip
CC(C)(C)c1nc(SCC(=O)Nc2ccc3c(c2)OCCO3)c2ccccc2n1,46*,8,3,0,-3,1,16,3
COc1ccc(CCNC(=O)CCc2cc(OC)c(OC)c(OC)c2)cc1OC,19,5,5,4,20,2,nt,nt
CCCNC(=O)c1ccc2c(=O)c(O)c(-c3ccc(OC)cc3)[nH]c2c1,32*,-16,14,13,4,2,-6,7
CCOc1ccc(NC(=O)CC(=O)Nc2ccc(OCC)cc2)cc1,42*,-1,9,3,0,4,4,-4
CC(OC(=O)Cc1c(F)cccc1Cl)C(=O)NC1(C#N)CCCCC1 (centres undefined),3,4,-4,22,2,0,nt,nt
CCCCCOC(=O)NC1CCS(=O)(=O)C1 (centres undefined),-12,2,14,-4,-6,1,nt,nt
CC(C)CNC(=O)Cn1c(=O)c2c(ncn2CC(C)C)n(Cc2ccccc2)c1=O,3,21,8,7,-13,3,nt,nt
CCCC(=O)N(Cc1cc(=O)[nH]c2ccccc12)c1ccccc1OC,28*,7,12,-2,-5,3,-2,3
Cc1cc(C)cc(NS(=O)(=O)c2ccc(NC(=O)c3ccccc3C(=O)O)cc2)c1,-2,nt,nt,9,-5,nt,nt,nt
CC1(OC(=O)C2CCCC2)C(=O)C=C2C=C3CCCN3C=C2C1=O (centres undefined),7,nt,nt,15,5,nt,nt,nt
CCc1ccc(CN(C)C(=O)c2cc(COc3ccc(OC)cc3Cl)on2)nc1,4,2,1,1,-9,4,nt,nt
O=C(CSc1ccc(-c2ccccc2)nn1)c1ccccc1,40*,-2,11,1,-5,0,-12,-5
O=C(N=Nc1c(O)[nH]c2ccc(F)cc12)c1ccc(NS(=O)(=O)c2cccs2)cc1,nt,-8,7,6,-21,-1,nt,nt
C=C1C[C@@]23CCC4[C@@](C)(CCC[C@@]4(C)C(=O)O)C2CC[C@]1(O)C3 (some centres undefined),nt,9,5,3,-7,-3,nt,nt
N#Cc1ccc(Cl)cc1NC(=O)COC(=O)c1ccc(S(=O)(=O)N2CCCC2)cc1,1,5,3,2,-19,4,nt,nt
CCOc1ccc(/C=N/NC(=O)c2nnn(-c3nonc3N)c2-c2ccc(OCC)cc2)cc1,35*,-5,3,3,-8,0,1,-1
CCOc1ccc(-n2nnc3c(=O)n(CC(=O)c4ccccc4)cnc32)cc1,30*,-5,-2,7,14,1,13,12
O=C1c2cc(O)c(O)cc2S(=O)(=O)C1c1ccccc1 (centres undefined),2,6,9,6,1,6,nt,nt
COc1ccc(NC(=O)COC(=O)C23CC4CC(CC(NC(C)=O)(C4)C2)C3)cc1S(=O)(=O)N1CCOCC1,nt,7,4,1,nt,6,nt,nt
Cc1noc(C)c1COc1ccc(C(=O)OCC(=O)Nc2c(C)n(C)n(-c3ccccc3)c2=O)cc1,7,14,-3,9,-3,-4,nt,nt
COc1ccc(OC)c(NC(=O)C2CCCN(S(=O)(=O)c3ccc(-n4cnnn4)cc3)C2)c1 (centres undefined),49*,3,8,-1,-11,7,41*,10
O=C(CCCOc1ccccc1)Nc1cccc(S(=O)(=O)N2CCCCCC2)c1,nt,0,4,3,-5,-3,nt,nt
CC(=O)C(/C=N/c1cc(-c2ccc(C)cc2)nn1-c1ccccc1)=C(\C)O,30*,-5,4,4,-1,0,50*,4
O=C1COc2ccc(C(=O)COC(=O)c3cc(S(=O)(=O)NCc4ccccc4)ccc3O)cc2N1,31*,6,-3,-2,6,7,5,-4
O=C(CSc1n[nH]c(=O)[nH]c1=O)NC1CC1,59*,-2,0,1,27,-1,4,-1
COc1ccc(CNS(=O)(=O)NCc2ccc(C)cc2)cc1,56*,7,-4,5,7,4,12,-12
COc1ccc(-n2c(SCC(=O)Nc3ccccc3)nnc2-c2ccc(NS(=O)(=O)c3ccc(C)cc3)cc2)cc1,71*,-72,-52,1,-3,-34,28*,1
